Compounds without any hit were thinned out: in the full panel of roughly 83,000, 20% have a hit.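 For each line, cells grew in 96-well plates with the test compound present at a single concentration for 48 hours.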 Unmarked numbers belong to inactive results. Calls of active or inactive are those of the source. How the source made its calls: active means growth percent below 10; inactive means the rest.
Columns and labels:
Test in all cases: NCI-60 one-dose screen, 48 h (100 = growth as untreated, 0 = no growth, -100 = all killed)
Conditions in all cases: 10 µM unless noted
HCT-15 colon = tested on: HCT-15 colon
HT29 colon = tested on: HT29 colon
SNB-75 CNS = tested on: SNB-75 CNS
SNB-19 CNS = tested on: SNB-19 CNS
U251 CNS = tested on: U251 CNS
PC-3 prostate = tested on: PC-3 prostate
SK-MEL-5 melanoma = tested on: SK-MEL-5 melanoma
UACC-62 melanoma = tested on: UACC-62 melanoma
LOX IMVI melanoma = tested on: LOX IMVI melanoma
SK-MEL-28 melanoma = tested on: SK-MEL-28 melanoma

Row | Compound | growth (HCT-15 colon) | growth (HT29 colon) | growth (SNB-75 CNS) | growth (SNB-19 CNS) | growth (U251 CNS) | growth (PC-3 prostate) | growth (SK-MEL-5 melanoma) | growth (UACC-62 melanoma) | growth (LOX IMVI melanoma) | growth (SK-MEL-28 melanoma)
1 | c1cc2nc(-c3cn[nH]c3)c3c(c2cc1-c1cn[nH]c1)C1CCC3C1 (stereo not given) | 47.2% | 81.8% | -1.68% (active) | 78.9% | 72% | 62.3% | 60.2% | 59.6% | 69.1% | 73.7%
2 | Cc1ccc(-c2nc(N3CCN(CC(=O)Nc4ccc(Cl)c(C(F)(F)F)c4)CC3)c3ccccc3n2)cc1 | 79.1% | 89.8% | 81.2% | 98.8% | 93.2% | 79.1% | 103% | 83% | 92.1% | 105%
3 | CC(C)(C)NC(=O)C(OC(=O)c1cccc(Cl)c1)c1ccc(Cl)cc1 (stereo not given) | 103% | 87.6% | 103% | 103% | 94.5% | 94% | 98.2% | 104% | 94.1% | 105%
4 | O=C1/C(=C/c2ccccc2[N+](=O)[O-])Oc2ccc(O)c(O)c21 | 18.6% | 32.3% | 65.9% | 70.3% | 54.1% | 44.5% | 62% | -41.1% (active) | 14.3% | 22.5%
5 | CCCCCCN1C(=O)/C(=c2\sc3n(c2=O)C2C(NN=3)N(CC)C(=O)N2CC)c2ccccc21 (stereo not given) | 1.65% (active) | -24.7% (active) | -38.4% (active) | 22.5% | -21.3% (active) | 15.2% | 26.8% | 30.7% | -23% (active) | 35.1%
6 | COc1cc(C(=O)c2cnc(-c3cccc4[nH]ccc34)[nH]2)cc(OC)c1OC | 17.8% | 7.58% (active) | 30.5% | 40.3% | 20.2% | 22.4% | -23.6% (active) | 39.3% | 28.1% | 55.1%
7 | C/C(=C(/c1ccccc1)c1ccc(N2C(=O)c3cccc4c(N5CCN(C)CC5)ccc(c34)C2=O)cc1)c1ccccc1 | 56.8% | 24.8% | 98.1% | 88.9% | 75.4% | 61.4% | 76.3% | 73.5% | 24.6% | 88.4%
8 | CCCCNC(=O)Oc1ccc(/C(=C(\C)c2ccc(Cl)cc2)c2ccc(OCCN(CC)CC)cc2)cc1 | 19.5% | -10.2% (active) | 64.9% | 86% | 50.7% | 60.9% | 78.4% | 74.6% | 71.5% | 74.9%
9 | Oc1c(I)cc(I)cc1CNCCCN(Cc1ccccn1)Cc1ccccn1 | -37.7% (active) | -12.9% (active) | -89% (active) | 2.67% (active) | -12.9% (active) | -55.5% (active) | -96.9% (active) | -55.5% (active) | -91.7% (active) | -33.8% (active)
10 | O=C(/C=C/c1ccc([N+](=O)[O-])o1)NNC(=O)c1cc2ccccc2cc1O | -62.7% (active) | 7.4% (active) | 45.7% | 33.5% | 17.5% | 38.4% | -86.9% (active) | -99.1% (active) | -10.5% (active) | -46.1% (active)
11 | Nc1cc2c(cc1Br)-c1cc(Cl)ccc1C2=O | 102% | 102% | 96.8% | 104% | 98.1% | 95.2% | 90.9% | 96.3% | 102% | 106%
12 | Cc1ccc(C(=O)N/N=C/c2cccc(Oc3ccccc3)c2)cn1 | 38.5% | 20% | 65.7% | 65.6% | 58.9% | 76.7% | 47.4% | 38.3% | 63.9% | 63.7%
13 | c1ccc2c(-c3nc(-c4c[nH]c5ccncc45)cs3)c[nH]c2c1 | 6% (active) | 2.05% (active) | 57.6% | 86.5% | -14.9% (active) | 46.7% | 51.1% | 87.1% | -76% (active) | -89.8% (active)
14 | COc1cc2cc(Oc3ccc(NC(=O)Nc4ccc(Cl)c(Cl)c4)cc3)c(C)nc2cc1OCCN1CCOCC1 | 88.9% | 90.1% | 92.9% | 90.5% | 96.6% | 76.7% | 50.8% | 77.8% | 93.5% | 101%
15 | CC(=O)OC[C@H]1OC(Sc2sc(C(=O)c3ccc(C)cc3)c(N)c2-c2nc3ccccc3s2)[C@H](OC(C)=O)[C@@H](OC(C)=O)[C@@H]1OC(C)=O (stereo not given in full) | 59.5% | 69% | 25.4% | 74.4% | 59.5% | 63.2% | 45.5% | 55.8% | 54.5% | 76.4%
16 | C=C1CC[C@@]2(C#N)[C@H]3[C@H](CC[C@@H]2C)[C@@H](C)C[C@@H](CC(C)(C)C#N)[C@H]13 | 43.6% | 46.8% | 44.6% | 56.4% | 46.4% | 23.2% | 37.5% | 43.5% | 26.6% | 60.3%
17 | O=c1c2cccc(Cl)c2sc2c(NCCCNCCO)nc3ccccc3c12 | -24.3% (active) | -51.7% (active) | 51.9% | 45.7% | 10.8% | 41.8% | 81.8% | 66.2% | -93.1% (active) | 72.1%
18 | O=C(N/N=C/c1c(Cl)cccc1Cl)c1ccc(C(F)(F)F)nc1Nc1cccc(C(F)(F)F)c1 | -13.5% (active) | 15.6% | 48.8% | 19.6% | 2.92% (active) | 7.85% (active) | 7.65% (active) | -3.04% (active) | 3.01% (active) | 36.6%
19 | COc1ccc2c(c1)C(C)Cc1c(ncnc1-n1c(C)nc3ccccc31)N2C (stereo not given) | 22.8% | 7.08% (active) | -4.89% (active) | 32.3% | 25.6% | 16.2% | 20% | 23.3% | 25.7% | 66.4%
20 | Cc1cc(-c2cc(C)c(N)cc2C)c(C)cc1N | 73% | 99% | 101% | 85.2% | 71.8% | 80.5% | 81.6% | 75.8% | 75.6% | 89.3%
21 | c1ccc(CO[C@H]2CO[C@H]3[C@@H]2OC[C@@H]3Oc2ccc(Nc3ncnc4ccsc34)cc2)cc1 | 78.7% | 81.9% | 87.5% | 82.7% | 81.9% | 80.3% | 9.33% (active) | 59.9% | 78.8% | 88.9%
22 | COc1cccc(Oc2ccccc2NC(=O)CNC(=O)c2cccc3ccccc23)c1 | 17.8% [5 µM] | 6.01% [5 µM] (active) | 28% [5 µM] | 41.7% [5 µM] | 23.2% [5 µM] | 26.2% [5 µM] | 11.7% [5 µM] | 16.1% [5 µM] | 26.1% [5 µM] | 57.5% [5 µM]
23 | O=C(N/N=C/c1ccc(Cl)cc1)c1ccc(C(F)(F)F)nc1Nc1cccc(C(F)(F)F)c1 | -5.13% (active) | 16.1% | 61.3% | 30.4% | 5.89% (active) | 9.4% (active) | 33.1% | 26.7% | -13.9% (active) | -2% (active)
24 | Cc1ccc(C(=O)NN2C(=O)CSC2c2cccc([N+](=O)[O-])c2)cn1 (stereo not given) | 109% | 104% | 84.6% | 93.2% | 95.6% | 86.6% | 104% | 98.1% | 90% | 124%
25 | COc1cc2cc(Oc3ccc(NC(=O)Nc4cc(C(F)(F)F)cc(C(F)(F)F)c4)cc3)c(C)nc2cc1OCCN1CCOCC1 | 13.4% | 10.9% | 36% | 23.8% | 8.71% (active) | 10.5% | -13.1% (active) | 45.9% | 20.7% | 51.2%
26 | CCC(=O)Nc1ccc(-c2nc(-c3cccc(OC)c3)c(-c3ccnc(Br)c3)[nH]2)cc1 | 21.5% | 54.7% | 15.9% | 67.8% | 53.4% | 39.4% | 47.8% | 48.8% | 43.3% | 66%
